For part of these data: Results with a measured potency or affinity are listed apart. Active and inactive are the calls of the source.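 The calls were made as follows, unless noted: active = primary screen hit whose fluorescence ratio, in both repeats, exceeds the weak agonist control mean by 3 SD; inactive = the rest.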

In assay [1] the test system is TRPC4 beta (transient receptor potential cation channel C4), mouse. Put plainly: TRPC4 cation channel opening, retest – cell-based, Fluo4 calcium, HEK293 TRPC4beta/mu-opioid, duplicates, 10 µM, confirmation (AID 2426;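 active = fluorescence ratio normalized to control raised more than 50% in primary screen plus both repeat runs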;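 as to activation: percent rise of integrated ratio over buffer wells lacking compound which define 0%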). The conditions noted are these: Fluo4 calcium fluorescence, at 10 µM; hits give high values.
In assay [2] the test system is transient receptor potential cation channel C4 beta (TRPC4), mouse. Put plainly: TRPC4 cation channel opening, second retest – cell-based, second round, Fluo4, HEK293 TRPC4beta/mu-opioid, 1 µM, confirmation (AID 2461;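 active = primary screen active and over 50% activation in each of two duplicate runs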;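 as to activation: 0% = wells without test compound as baseline of integrated fluorescence ratio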). To be noted: Fluo4 calcium fluorescence, at 1 µM; hits give high values.
Assay [3] deals with TRPC4 (transient receptor potential cation channel C4 beta), mouse. Put plainly: potentiation of DAMGO EC20 TRPC4 response – cell-based, second round, Fluo-4, HEK293 TRPC4beta/mu-opioid, 1 µM, confirmation (AID 2554). To be noted: DAMGO EC20, Fluo-4 calcium flux, at 1 µM; hits give high values.
Assay [4] relates to TRPC4 beta (transient receptor potential cation channel C4), mouse. Put plainly: potentiation of DAMGO EC20 TRPC4 response – cell-based, Fluo-4, HEK293 TRPC4beta/mu-opioid, confirmation (AID 2555;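 active = primary screen hit whose calcium fluorescence ratio, in both repeats, exceeds the weak agonist control mean by 3 SD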). The conditions noted are these: DAMGO EC20, Fluo-4 calcium flux, at 10 µM; hits give high values.
For assay [5], the target named is Short transient receptor potential channel 4 (Mus musculus) (UniProt Q9QUQ5). Put plainly: blockers of DAMGO-evoked TRPC4 calcium flux – cell-based, Fluo4, HEK293 TRPC4beta/mu-opioid, confirmation (AID 2636;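 active = calcium signal cut by more than 3 SD below the full-agonist control yet still positive, in both repeats and the earlier primary screen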). To be noted: at 10 µM; hits give high values. A general note: Calcium flux is commonly read through the fluorescence of an indicator in the cells.
The target is the same in assay [6]. The experiment in a line: blockers of DAMGO-evoked TRPC4 calcium flux – cell-based, second round, Fluo4, HEK293 TRPC4beta/mu-opioid, 1 µM, confirmation (AID 2637;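 active = calcium signal ratio cut to more than 3 SD under the fully stimulated control mean yet still positive, in both repeats and the primary screen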). The conditions noted are these: at 1 µM; hits give high values.
Assay [7] shares this target. The experiment in a line: potentiation of DAMGO-evoked TRPC4 calcium signal – cell-based, HEK293 TRPC4/mu-opioid, Fluo-4 calcium, EC20 DAMGO, dose response (AID 434941;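 active = earlier screen potentiator hit that boosts the TRPC4 ion channel at some dose, with a dose response; inactive = no potentiation, no dose response, or not a prior hit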;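 also: calcium entry triggered by an EC20 dose of DAMGO at the co-expressed mu-opioid receptor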).
The target is the same in assay [8]. Put plainly: block of DAMGO-driven TRPC4 calcium entry – cell-based, HEK293 TRPC4/mu-opioid, Fluo-4 calcium, dose response (AID 434942;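 active = primary screen inhibitor hit that blocks the TRPC4 channel at some tested dose, yielding a dose curve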).
Assay [9] has as its target Short transient receptor potential channel 6 (Mus musculus) (UniProt Q61143). The experiment in a line: TRPC6 blockade by TRPC4 inhibitor hits – cell-based, HEK293, membrane potential dye, duplicate, selectivity assay for TRPC4 inhibitor project, confirmation (AID 434948;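 active = active in primary screen and both duplicates, each dropping signal beyond three positive-control SD with fluorescence still positive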). The conditions noted are these: HEK293 TRPC6, membrane potential dye fluorescence, at 10 µM, stimulated with maximal-effect acetylcholine; hits give high values.

For assay [10] the target is unchanged. The experiment in a line: TRPC6 opening by TRPC4 activator hits – cell-based, HEK293, membrane potential dye, duplicate, selectivity assay for TRPC4 activator project, confirmation (AID 434950;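 active = membrane potential signal rise above negative control mean plus 3 SD in both duplicates, also active in the earlier TRPC4 screen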;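 as to activation: 0% = buffer only wells and 100% = acetylcholine maximal-effect wells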). To be noted: HEK293 TRPC6, membrane potential fluorescence, at 10 µM; activation: hits give high values; outcome: activation.
The target is the same in assay [11]. The experiment in a line: positive modulators of mouse TRPC6 channel – HEK293 cells, membrane potential dye, duplicate, selectivity assay for TRPC4 potentiator project, confirmation (AID 434952;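 active = compound raising the membrane signal above positive-control mean plus 3 SD in both repeats, and a primary screen hit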). The conditions noted are these: HEK293 TRPC6, membrane potential dye fluorescence, at 10 µM, maximal acetylcholine added after compound; hits give high values.
The target in assay [12] is Short transient receptor potential channel 4 (Mus musculus) (UniProt Q9QUQ5). Put plainly: calcium flux activators in TRPC4/5HT1a cells, counter-screen for TRPC4 activator project, cell-based, second counter screen, HEK293 TRPC4/5HT1a, Fluo-4 (AID 434977;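 active = calcium signal rise above buffer-control mean plus 5 SD in both duplicates, and also a hit in the primary screen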;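 as to activation: plate controls were assay buffer for no effect and maximal serotonin response for full effect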). The conditions noted are these: Fluo-4 calcium flux, at 10 µM; hits give high values.
Assay [13] in a line: serotonin-gated TRPC4 signal block – cell-based, second counter screen, HEK293 TRPC4/5HT1a, Fluo-4, counter-screen for TRPC4 inhibitor project, confirmation (AID 434978;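 active = primary screen active whose calcium signal fell more than 3 SD beyond the full-serotonin control mean in both duplicate plates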;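 also: serotonin given first at submaximal then at maximal dose after compound preincubation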). To be noted: Fluo-4 calcium flux, at 10 µM, serotonin added to trigger calcium flux; hits give high values. A general note: A counterscreen serves to expose hits that act by an unwanted route or on another target.

Assay [14] concerns TRPC4 (mouse), co-expressed with 5HT1a in HEK293. The experiment in a line: enhancement of serotonin-evoked TRPC4 response – cell-based, second counter screen, HEK293 TRPC4/5HT1a, Fluo-4, counter-screen for TRPC4 potentiator project, confirmation (AID 434979;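 active = signal rise over 3 SD above mean of control wells given weak agonist, in both repeats and first screen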). To be noted: Fluo-4 calcium flux, at 10 µM, serotonin added at its EC20 dose; hits give high values.
Assay [15] can be described thus: nonspecific calcium rise without TRPC4 – cell-based, HEK293 mu-opioid receptor line, counter-screen for TRPC4 activator project, confirmation (AID 449723;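 active = hit in primary screen, with calcium signal over 5 SD above buffer well mean in both duplicates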;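 also: counter screen cells carry the mu-opioid receptor alone and lack TRPC4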). The conditions noted are these: HEK293 mu-opioid cells, Fluo-4 calcium fluorescence, at 10 µM; hits give high values.
Assay [16] is described as follows: nonspecific potentiation of DAMGO calcium response – cell-based, HEK293 mu-opioid receptor line, counter-screen for TRPC4 allosteric potentiator project, confirmation (AID 449724;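 active = calcium signal rise more than 3 SD above the low-dose agonist control mean, in both duplicate plates and the primary screen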;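 also: HEK293 cells carrying mu-opioid receptor only with no TRPC4 channel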). To be noted: HEK293 mu-opioid receptor cells, Fluo-4 calcium flux, at 10 µM, compound added before EC20 DAMGO stimulus; hits give high values.

Chain of Short transient receptor potential channel 6 (Mus musculus) (Q61143 whole entry, looked up): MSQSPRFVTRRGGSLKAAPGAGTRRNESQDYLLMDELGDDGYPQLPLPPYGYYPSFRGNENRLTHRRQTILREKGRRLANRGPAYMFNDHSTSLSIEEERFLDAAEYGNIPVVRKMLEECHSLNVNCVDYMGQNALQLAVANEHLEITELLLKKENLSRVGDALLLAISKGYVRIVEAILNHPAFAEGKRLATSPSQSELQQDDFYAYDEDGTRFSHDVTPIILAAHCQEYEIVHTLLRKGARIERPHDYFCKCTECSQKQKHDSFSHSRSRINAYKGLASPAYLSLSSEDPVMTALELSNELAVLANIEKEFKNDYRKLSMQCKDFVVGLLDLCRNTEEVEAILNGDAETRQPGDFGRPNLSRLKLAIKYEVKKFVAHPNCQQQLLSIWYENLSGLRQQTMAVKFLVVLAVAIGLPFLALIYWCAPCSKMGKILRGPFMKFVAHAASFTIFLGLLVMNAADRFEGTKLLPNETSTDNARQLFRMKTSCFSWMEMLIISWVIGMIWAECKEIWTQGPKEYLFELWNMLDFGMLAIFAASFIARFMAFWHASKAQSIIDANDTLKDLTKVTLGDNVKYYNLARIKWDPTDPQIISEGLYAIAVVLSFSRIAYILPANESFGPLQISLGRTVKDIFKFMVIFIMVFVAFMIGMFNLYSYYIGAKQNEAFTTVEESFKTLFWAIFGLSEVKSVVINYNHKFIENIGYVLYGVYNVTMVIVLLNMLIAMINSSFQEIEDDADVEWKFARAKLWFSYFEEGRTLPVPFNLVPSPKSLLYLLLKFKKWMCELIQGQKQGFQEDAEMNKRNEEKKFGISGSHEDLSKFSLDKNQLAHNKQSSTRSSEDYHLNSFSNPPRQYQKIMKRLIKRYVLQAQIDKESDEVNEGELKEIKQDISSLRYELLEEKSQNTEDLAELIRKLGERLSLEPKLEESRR
Chain of Short transient receptor potential channel 4 (Mus musculus) (Q9QUQ5 whole entry, looked up): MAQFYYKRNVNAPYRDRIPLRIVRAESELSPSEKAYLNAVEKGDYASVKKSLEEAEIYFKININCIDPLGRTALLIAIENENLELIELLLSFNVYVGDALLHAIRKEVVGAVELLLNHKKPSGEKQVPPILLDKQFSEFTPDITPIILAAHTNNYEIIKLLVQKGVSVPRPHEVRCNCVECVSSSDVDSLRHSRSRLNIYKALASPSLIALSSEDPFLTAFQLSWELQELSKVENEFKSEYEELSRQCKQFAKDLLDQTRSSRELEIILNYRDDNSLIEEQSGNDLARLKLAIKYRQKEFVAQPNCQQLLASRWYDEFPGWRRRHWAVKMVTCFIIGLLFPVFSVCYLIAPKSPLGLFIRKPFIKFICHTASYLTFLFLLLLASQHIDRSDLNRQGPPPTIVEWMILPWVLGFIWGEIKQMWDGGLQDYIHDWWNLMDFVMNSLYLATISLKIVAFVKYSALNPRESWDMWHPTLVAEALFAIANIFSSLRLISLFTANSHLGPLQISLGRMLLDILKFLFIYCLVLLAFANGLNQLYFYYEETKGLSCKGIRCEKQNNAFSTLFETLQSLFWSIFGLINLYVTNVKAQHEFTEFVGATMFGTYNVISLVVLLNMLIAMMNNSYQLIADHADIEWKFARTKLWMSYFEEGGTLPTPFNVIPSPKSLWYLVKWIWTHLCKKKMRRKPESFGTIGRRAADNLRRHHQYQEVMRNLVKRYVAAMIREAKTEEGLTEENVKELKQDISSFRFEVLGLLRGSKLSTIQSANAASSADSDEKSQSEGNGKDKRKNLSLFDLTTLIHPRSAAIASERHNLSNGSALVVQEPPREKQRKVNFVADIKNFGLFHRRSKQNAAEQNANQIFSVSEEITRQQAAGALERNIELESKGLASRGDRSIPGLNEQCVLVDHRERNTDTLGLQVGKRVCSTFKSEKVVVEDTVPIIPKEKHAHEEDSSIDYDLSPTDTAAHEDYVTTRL

For the molecule `COc1cc(OC)c(OC)cc1CCC(C)NCCC(c1ccccc1)c1ccccc1` (stereo not given), the activation in assay [1] is 106% (active); in assay [10], 28% (active); in assay [12], 66.8% (active); in assay [15], 11.2% (active). Besides, the result in assay [2], in [3], in assay [4], in assay [5], in [6] and in assay [7] was inactive. Also, the result in assay [8], in assay [9], in assay [11], in assay [13], in assay [14] and in assay [16] was inactive.

Consider `CN(C)CCNC(=O)c1c(NC(=O)c2ccccc2)sc2c1CCCC2`, for which the activation in [1] was 161% (active). For the same molecule, the outcome in assay [2], in [3], in [4], in assay [5], in assay [6] and in [7] was inactive. Also, the result in [8], in assay [9], in assay [10], in assay [11], in [12] and in [13] was inactive. Moreover, the outcome in assay [14], in [15] and in assay [16] was inactive.

On to `COC(=O)c1ccc(N2CCN(C)CC2)c(NC(=O)c2ccc(Br)o2)c1`, for which the activation in assay [1] was 148% (active); in assay [12] it was 13.3% (active). In addition, the outcome in [2], in assay [3], in [4], in assay [5], in assay [6] and in [7] was inactive. Besides, the result in assay [8], in [9], in [10], in assay [11], in [13] and in assay [14] was inactive. The outcome in assay [15] and in assay [16] was inactive.

Take `O=C(O)C1C2C=CC(C2)C1C(=O)N1CCN(C/C=C/c2ccccc2)CC1` (stereo not given): the activation in [1] was 71% (active); in assay [10] it was 26% (active); in [12], 12.8% (active). The result in assay [2], in assay [3], in [4], in [5], in assay [6] and in [7] was inactive. Moreover, the result in assay [8], in assay [9], in [11], in [13], in [14] and in assay [15] was inactive. In assay [16], the outcome was inactive.

On to `Cc1ccc(NC(=O)CNCC(c2ccccc2)N(C)C)cc1F` (stereo not given), for which the activation in assay [1] is 95% (active); in assay [10], 44% (active). The result in [2], in assay [3], in assay [4], in [5], in assay [6] and in assay [7] was inactive. Moreover, the result in assay [8], in [9], in assay [11], in assay [12], in [13] and in assay [14] was inactive. Further, the result in assay [15] and in assay [16] was inactive.

Take `CN(C)C(CNC(=O)Cc1ccc([N+](=O)[O-])cc1)c1ccccc1` (stereo not given): the activation in [1] is 161% (active); in assay [2], 124% (active). In addition, the outcome in assay [3], in assay [4], in assay [5], in [6], in assay [7] and in [8] was inactive. Also, the result in assay [9], in assay [10], in assay [11], in assay [12], in [13] and in assay [14] was inactive. Besides, the result in assay [15] and in assay [16] was inactive.

As to `COc1cc2c(cc1OC)C(C)N(C(=O)C(NC(=O)c1ccccc1)C(C)C)CC2` (stereo not given), the activation in [1] is 130% (active); in assay [10] it was 31% (active). For the same molecule, the result in assay [2], in [3], in [4], in assay [5], in assay [6] and in [7] was inactive. The result in assay [8], in [9], in [11], in [12], in [13] and in [14] was inactive. Moreover, the outcome in [15] and in assay [16] was inactive.

For `CN(C)C(CNC(=S)Nc1ccccc1Cl)c1cccnc1` (stereo not given), the activation in [1] is 109% (active); in assay [2] it was 144% (active). In addition, the outcome in [3], in [4], in assay [5], in [6], in [7] and in [8] was inactive. Besides, the outcome in assay [9], in assay [10], in assay [11], in [12], in assay [13] and in assay [14] was inactive. Further, the outcome in assay [15] and in [16] was inactive.

`CN(C)c1ccc(C(CNC(=O)Cc2cccc3ccccc23)N(C)C)cc1` (stereo not given): the activation in [1] is 102% (active). Also, the outcome in assay [2], in assay [3], in [4], in [5], in assay [6] and in assay [7] was inactive. Moreover, the outcome in assay [8], in assay [9], in assay [10], in [11], in [12] and in assay [13] was inactive. Also, the outcome in assay [14], in [15] and in [16] was inactive.

As to `Clc1cc(Cl)cc(C2=NC(Cc3ccccc3)CO2)c1` (stereo not given), the activation in assay [1] was 110% (active); in assay [10], 25% (active); in assay [12], 30.6% (active). Also, the outcome in assay [2], in [3], in [4], in assay [5], in assay [6] and in assay [7] was inactive. Moreover, the outcome in assay [8], in assay [9], in assay [11], in [13], in [14] and in assay [15] was inactive. In [16], the result was inactive.

For the molecule `CC(C)(C)C(=O)NC(=S)NNC(=O)c1sc2ccccc2c1Cl`, the activation is 323% (active) in [1]; 96% (active) in assay [2]; 36.5% (active) in [10]; 148% (active) in [12]; 136% (active) in assay [15]. Also, the result in assay [3], in assay [4], in assay [5], in [6], in [7] and in assay [8] was inactive. Moreover, the result in [9], in assay [11], in assay [13], in assay [14] and in assay [16] was inactive.

Consider `Cc1ccc2[nH]c3c(N4CCc5ccccc5C4)ncnc3c2c1`, for which the outcome in assay [1], in assay [2], in assay [3], in assay [4], in [5] and in assay [6] was inactive. Moreover, the outcome in [7], in [8], in assay [9], in assay [10], in [11] and in assay [12] was inactive. The result in assay [13], in [14], in assay [15] and in assay [16] was inactive.

On to `CN1CCN(C(=O)c2cccn(Cc3c(Cl)cccc3Cl)c2=O)CC1`, for which the activation was 147% (active) in assay [1], 88% (active) in [2] and 42.6% (active) in assay [12]. Besides, the outcome in assay [3], in [4], in [5], in assay [6], in assay [7] and in [8] was inactive. In addition, the call in [9], in assay [10], in [11], in assay [13], in assay [14] and in assay [15] was inactive. The outcome in assay [16] was inactive.

For `COc1ccc(C(CNC(=O)C2CCN(S(=O)(=O)c3ccc(F)cc3)CC2)N(C)C)cc1` (stereo not given), in assay [1], the activation was 149% (active). Also, the outcome in assay [2], in assay [3], in [4], in [5], in [6] and in assay [7] was inactive. For the same molecule, the result in assay [8], in assay [9], in [10], in assay [11], in [12] and in [13] was inactive. Moreover, the outcome in assay [14], in assay [15] and in assay [16] was inactive.

Regarding `CCCCN(CC)CCCNC(=O)Cn1nc(Cc2cccnc2)c2ccccc2c1=O`, the results for the activation in assay [1] and in assay [12] were 86% (active) and 28.3% (active), respectively. Further, the outcome in [2], in assay [3], in assay [4], in [5], in [6] and in assay [7] was inactive. Further, the result in [8], in [9], in [10], in assay [11], in assay [13] and in assay [14] was inactive. The result in assay [15] and in assay [16] was inactive.

Source of the values: PubChem BioAssay.
